From paper PMC4336329 (PLoS ONE, 2015)
About 14,000 (4.5%) of roughly 310,000 compounds showed an effect of 50% or more. Effects have a minus sign here. The full list was thinned out, with strong results kept by preference.

Target: human ether-à-go-go-related gene (hERG) potassium channel (human, UniProt Q12809)
Test: primary screen, population patch clamp on CHO cells stably expressing hERG; higher = less effect of the substance
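Also: peak tail current of the secondary pulse compared with the same well before compound.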

human ether-à-go-go-related gene (hERG) potassium channel, sequence (Q12809 whole entry, looked up): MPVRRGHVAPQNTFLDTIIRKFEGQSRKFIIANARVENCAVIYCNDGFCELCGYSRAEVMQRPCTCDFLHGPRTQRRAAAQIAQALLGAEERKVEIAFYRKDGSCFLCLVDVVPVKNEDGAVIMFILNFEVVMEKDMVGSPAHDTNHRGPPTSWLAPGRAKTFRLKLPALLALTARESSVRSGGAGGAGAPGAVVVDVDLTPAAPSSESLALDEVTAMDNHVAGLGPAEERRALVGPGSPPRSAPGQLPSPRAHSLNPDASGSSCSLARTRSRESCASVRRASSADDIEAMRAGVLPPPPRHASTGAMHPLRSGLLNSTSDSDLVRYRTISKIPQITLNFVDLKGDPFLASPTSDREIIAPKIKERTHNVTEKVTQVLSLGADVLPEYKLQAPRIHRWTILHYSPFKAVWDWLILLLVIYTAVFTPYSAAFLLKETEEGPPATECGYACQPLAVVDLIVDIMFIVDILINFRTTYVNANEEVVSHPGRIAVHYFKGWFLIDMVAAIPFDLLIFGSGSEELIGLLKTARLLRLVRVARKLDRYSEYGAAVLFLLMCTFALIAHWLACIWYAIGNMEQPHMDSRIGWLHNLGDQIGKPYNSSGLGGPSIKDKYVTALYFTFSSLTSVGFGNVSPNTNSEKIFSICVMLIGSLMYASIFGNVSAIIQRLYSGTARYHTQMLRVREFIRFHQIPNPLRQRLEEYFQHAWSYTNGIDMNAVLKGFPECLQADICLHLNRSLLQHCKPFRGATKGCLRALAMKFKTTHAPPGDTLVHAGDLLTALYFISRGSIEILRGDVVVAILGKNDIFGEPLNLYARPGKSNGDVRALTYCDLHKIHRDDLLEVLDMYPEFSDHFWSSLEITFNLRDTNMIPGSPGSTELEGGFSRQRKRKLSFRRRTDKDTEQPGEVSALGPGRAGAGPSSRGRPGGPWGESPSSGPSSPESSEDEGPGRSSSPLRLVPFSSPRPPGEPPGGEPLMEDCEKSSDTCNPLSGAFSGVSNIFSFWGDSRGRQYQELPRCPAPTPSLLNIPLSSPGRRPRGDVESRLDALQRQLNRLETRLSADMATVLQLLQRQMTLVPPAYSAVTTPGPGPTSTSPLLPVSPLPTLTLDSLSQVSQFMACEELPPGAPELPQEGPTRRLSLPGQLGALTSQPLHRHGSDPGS

SMILES	hERG current change (%, negative = inhibition) at 10uM [%]
S=c1[nH]nc(-c2ccc(Br)cc2)n1-c1ccc(Br)cc1	12.2
CC(C)(C)NC(=O)NC(=O)COC(=O)c1cccc(F)c1	-1.01
Nc1ccc(C(=O)OCC(=O)N2CCc3ccccc3C2)cc1[N+](=O)[O-]	-21.1
O=S(=O)(Cc1ccccc1)NCC1CCCN(Cc2ccc(F)c(F)c2)C1 (stereo not drawn)	-44.2
COc1cc(/C=C2\CCC(C3CCCC3)C2=O)cc(OC)c1OC (stereo not drawn)	9.98
O=C1C=C(c2ccc3c(c2)OCO3)C[C@@H](c2ccc(Cl)cc2)C1	5.86
COCCCNC(=O)c1cc2c(=O)n3cccc(C)c3nc2n(C(C)C)c1=N	-65.5
COc1ccc([C@H]2CC(=O)C=C(c3ccc(F)cc3OCc3ccccc3)C2)cc1OC	12.1
Cc1nc(NC(CC(C)C)C(=O)O)c2nc(C)oc2n1 (stereo not drawn)	-3.03
CCCCn1c(NCc2cccs2)nc2ccccc21	-55.9
C[C@H](NC(=O)c1nc[nH]c1C(=O)N(C)Cc1ccccc1)C(=O)OC(C)(C)C	5.67
O=S(=O)(c1cccc2nonc12)N1CCN(c2ccccc2F)CC1	4.42
COc1ccc(CN2CCCC(N3CCc4ccccc4C3)C2)c(O)c1 (stereo not drawn)	-60.1
CCc1noc(C)c1C(=O)N1CCCC(CCC(=O)NCc2cccc(OC)c2)C1 (stereo not drawn)	20.2
Cc1sc(NC(=O)c2ccccc2)c(C(c2ccccn2)N2CCN(CCO)CC2)c1C (stereo not drawn)	-53.7
O=C(NCc1cccs1)c1cnc(Cl)c(Cl)c1	11.7
Cc1ccc(NC(=S)NCCN(C2CCCCC2)C2CCCC2)cc1	-72
CCN(CC)c1ccc(/C=N/OCC(=O)Nc2cccc(C)c2)cc1	-2.16
CCOC(=O)c1cc(C#N)c(N2CCNCC2)nc1C(F)(F)F	-12.3
COc1cc(OC)c(NC(=O)CN(C)S(=O)(=O)c2ccc3[nH]c(=O)oc3c2)cc1Cl	3.44
O=C(c1ccc(S(=O)(=O)Nc2ccccc2F)cc1)N1CCCCCC1	2.93
CCN1CCN(C(=O)C(NS(=O)(=O)c2ccc3nc(C)sc3c2)C(C)C)CC1 (stereo not drawn)	0.194
CC(C)OCCCNC(=O)c1cc(Sc2ccc(F)cc2)nc2ccccc12	-5.77
C=CCc1ccc(OCCN2CCc3ccccc3C2)c(OC)c1.O=C(O)C(=O)O	-67.6

SMILES	hERG current change (%, negative = inhibition) at 10uM [%]
COc1ccc(Cc2nnc(NC(=O)C(C)C)s2)cc1	11.2
O=C(COc1ccc(CO)cc1)Nc1ccc(F)cc1	0.156
CSc1nc(C)cc(Oc2ccc(OCCOc3ccccc3)nn2)n1	-23.2
Cc1ccc(NC2c3ncccc3C(=O)N2C2CCCCC2)cc1 (stereo not drawn)	5.93
Cc1cc(Oc2nnnn2-c2ccccc2)ccc1Cl	-15.3
O=c1c2ccccc2[nH]c(=S)n1CCCN1CCC(Cc2ccccc2)CC1	-73.6
Cc1nc(NNC(=O)c2ccc(Cl)cc2Cl)cc(-c2ccccc2)n1	6.97
Cl.O=C(COc1ccc(Br)cc1CNC1CCCC1)Nc1ccccc1	-73.1
Cc1ccc(-n2ncc3c(SCC(=O)Nc4cc(C)on4)ncnc32)c(C)c1	17.9
C=CCSc1nsc(NC(=O)Nc2ccc(F)cc2)n1	22.1
O=C(Oc1ccccc1)n1c(=S)oc2ccccc21	12.2
CCOc1ccc(NC(=O)CCN2CCN(c3ccccc3OC)CC2)cc1	-33.8
CN(C)CCOC(c1ccc(Cl)cc1)c1ccccn1.O=C(O)/C=C/C(=O)O (stereo not drawn)	-43
CCOC(=O)N1CCN(c2nc(-c3ccco3)cc(C(F)(F)F)n2)CC1	-3.17
Cn1c(CCN2CCCCC2)nc2cc([N+](=O)[O-])ccc21	-70.2
OCc1nc2ccccc2n1Cc1ccc(Cl)cc1	8.87
Cc1ccc(C2(c3ccccc3)NC(=O)N(CC(=O)NC3CCS(=O)(=O)C3)C2=O)cc1C (stereo not drawn)	-9.17
O=c1ccc2cc(S(=O)(=O)N3CCOCC3)ccc2o1	4.83
CCC(CC)C1C(C#N)=C(N)Oc2cc(C)oc(=O)c21 (stereo not drawn)	-12.7
CCOc1ccc(-c2c(C(=O)N/N=C/c3cccnc3)nnn2-c2nonc2N)cc1	9.94
O=C(NCCCN1CCCC1)c1cc(Sc2ccc(F)cc2)nc2ccccc12	-74.1
CCNC(=O)CSc1nc(-c2ccc(F)cc2)cs1	21.2
CCNC(=O)C(C)Oc1ccc(Cl)cc1Cl (stereo not drawn)	9.68
CC(=O)N1CCN(c2ccccc2NC(=O)c2ccc3ccccc3c2)CC1	-61.9
